TDP1 cell noCPT = qHTS for Inhibitors of human tyrosyl-DNA phosphodiesterase 1 (TDP1): qHTS in cells in absence of CPT | Potency, µM (top dose mostly 46.2 µM), without a hit: top-dose activity change, negative = growth inhibition, actives largely listed as inhibitors | hit rate 15% among 420,000 | DT40 Tdp1-/- hTDP1 cells, no CPT, ATP luminescence, 48 h | AID 686978, 2013; further: potency means the concentration at half of the fitted maximal effect; nearly all actives have a fitted effect of over 55% in size
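Compound effects on proliferation are scored in DT40 Tdp1-/-;hTDP1 cells in the absence of CPT. ATP levels (CellTiter-Glo luminescence) are recorded after a ≥48 hr, 37 °C incubation.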
12-LOX inh = ALOX12 (human) lipoxygenase inhibition | Potency, µM (titrated, usually from 108 µM), without a hit: at the top dose activity change, negative = inhibition, hits mostly inhibitors | purified 12hLO, xylenol orange hydroperoxide absorbance | P18054 | hit rate 1.1% among 580,000 | AID 1671190; further: potency means the concentration at half of the fitted maximal effect
Target sequence (P18054 whole entry, looked up): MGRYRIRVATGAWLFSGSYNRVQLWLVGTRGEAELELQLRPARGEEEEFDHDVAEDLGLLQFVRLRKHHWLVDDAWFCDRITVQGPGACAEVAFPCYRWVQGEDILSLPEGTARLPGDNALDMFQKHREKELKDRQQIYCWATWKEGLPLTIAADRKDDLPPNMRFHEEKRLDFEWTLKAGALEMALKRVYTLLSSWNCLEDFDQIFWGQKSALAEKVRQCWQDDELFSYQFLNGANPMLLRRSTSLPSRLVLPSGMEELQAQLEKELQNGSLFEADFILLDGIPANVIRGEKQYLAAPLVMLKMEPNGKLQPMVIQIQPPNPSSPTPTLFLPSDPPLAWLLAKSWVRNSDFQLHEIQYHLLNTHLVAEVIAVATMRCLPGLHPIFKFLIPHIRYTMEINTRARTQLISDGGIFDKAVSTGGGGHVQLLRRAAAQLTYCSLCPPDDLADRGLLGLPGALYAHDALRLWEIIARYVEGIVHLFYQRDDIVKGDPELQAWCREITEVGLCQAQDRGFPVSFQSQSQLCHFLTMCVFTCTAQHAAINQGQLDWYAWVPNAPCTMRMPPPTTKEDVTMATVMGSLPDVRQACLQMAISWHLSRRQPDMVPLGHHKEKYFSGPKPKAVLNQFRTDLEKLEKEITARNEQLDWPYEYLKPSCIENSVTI
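Purified human 12hLO (150 nM final) in 25 mM Hepes, 0.01% Triton X-100, pH 7.0 was preincubated 15 min at room temperature with compound. Then 40 uM arachidonic acid was added, 30 min. Hydroperoxide was read by Fe-XO absorbance ratio 573/405 nm.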
HT1080 IDH1KD tx = HT-1080 IDH1 knockdown cell toxicity (counter line); HT-1080 IDH1 knockdown viability, ATP luminescence, 48 h; Potency, µM (titrated, usually from 46.1 µM), for inactives: at the top dose activity, negative = toxicity, most hits filed as cytotoxic; hit rate 2% among 360,000;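 further: potency means the concentration at half of the fitted maximal effect; 0% = DMSO wells and -100% = cell-free medium wells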
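Cytotoxicity counter-line: IDH1KD HT-1080, 48 h, CellTiter-Glo. Curves classed by r2, magnitude and activity.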
IL1B secr inh = inhibitors of inflammasome signaling (IL-1 beta secretion); THP-1 LPS/ATP IL-1B secretion, AlphaLISA, 16 h; hits give low values; activity change, % at 57.5 µM; hit rate 4.7% among 360,000; AID 743279; in the data active means activity change below about -50%; inconclusive means mostly about -30% to -49%
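Secreted IL-1B measured by AlphaLISA bead assay after 16 h compound exposure of THP-1 cells; compounds (final up to 57.5 uM) added 1 h before LPS (250 ng/mL) and ATP (1.25 mM) stimulation; lower signal means less secretion.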
TDP1 cell CPT = growth inhibition of DT40 Tdp1-/-;hTDP1 cells with camptothecin (screen for TDP1 inhibitors). chicken DT40 Tdp1-/-;hTDP1 cells + 20 nM CPT, ATP luminescence, 48 h. Potency, µM (highest dose often 46.2 µM), inactives show at the highest dose activity change, negative = growth inhibition, actives largely listed as inhibitors. hit rate 12% among 420,000. AID 686979; further: potency means the concentration at half of the fitted maximal effect; nearly all actives have a fitted effect of over 55% in size
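Chicken DT40 Tdp1-/- cells complemented with human TDP1, 400 cells/well, exposed to compounds plus 20 nM camptothecin for at least 48 h at 37 C; viability read as ATP content by CellTiter-Glo luminescence.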
HT1080NT lethal = kills 2HG-producing HT-1080-NT fibrosarcoma cells; HT-1080-NT fibrosarcoma viability, CellTiter-Glo ATP luminescence, 48 h; Potency, µM (top dose mostly 46.1 µM), inactives show top-dose activity, negative = less viability, actives largely listed as cytotoxic; hit rate 1.6% among 360,000; AID 686970;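 further: NT is the 2HG producing partner of a matched IDH1 knockdown line; potency means the concentration at half of the fitted maximal effect; 0% = DMSO-treated cells and -100% = media-only wells without cells; nearly all actives have a fitted effect of over 55% in size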
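HT-1080-NT fibrosarcoma cells (2HG-overproducing), 750 cells/well in RPMI with 5% FBS, dosed after 2 h and incubated 48 h at 37C. CellTiter-Glo luminescence normalized to DMSO and no-cell wells; concentration-response curves fitted and classed.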
Starred values were filed as active, the others as inactive; ? = inconclusive; / = not tested or not shown; [ ] = dose if it differs, or a comment. Many of the other results were omitted from the sample, so hits are more common in it than they were. Unless noted, the call rests on the fitted dose curve; in most records, active means well fitted curve in the direction sought with a large enough effect; inconclusive means small, poorly fitted or top-dose-only effect, or another doubt; inactive means no such curve, though single readings can be large; an effect the other way counts as inactive or inconclusive. Unless noted, on the % scale 0 is the no-effect control and ±100 the full control effect.

SMILES	TDP1 cell noCPT	12-LOX inh	HT1080 IDH1KD tx	IL1B secr inh	TDP1 cell CPT	HT1080NT lethal
Cc1ccc(-n2c(SCC(=O)NCc3ccco3)nc3sc4c(c3c2=O)CC(C)(C)SC4)cc1	-13%	-15%	-10%	22	6%	-11%
CC1(Cc2ccc(Cl)c(Cl)c2)C(=O)Nc2ccc(S(=O)(=O)NC3CCCCC3)cc21 (stereo unspecified)	?	?	?	-17	?	?
COc1ccccc1C(=O)N1CCc2nc(C3CC3)nc(-c3ccc(Cl)cc3)c2C1	/	45µM*	/	/	/	/
CCCCC1(Cc2ccc([N+](=O)[O-])cc2)C(=O)N(c2ccccc2)N(c2ccccc2)C1=O	?	-6%	?	-58*	?	-19%
CCOC(=O)N1CCN(C(=O)COc2ccc(S(=O)(=O)Nc3ccc(OCC)cc3)cc2)CC1	23µM*	28%	?	4	?	-5%
CCOc1ccc(-n2cnc3scc(-c4ccc(Br)cc4)c3c2=O)cc1	/	-6%	/	/	/	/
CCCCNc1nc(-c2ccncc2)nc2ccccc12	/	-9%	/	/	/	/
Cn1c(=O)[nH]c(=O)c2c1nc(NC1CCCCC1)n2CC(=O)c1ccccc1	/	5%	/	/	/	/
c1ccc(C(CCNc2ncncn2)c2ccco2)cc1 (stereo unspecified)	/	30%	/	/	/	/
O=C1NC(=O)c2cc(Nc3ccccc3)c(Nc3ccccc3)cc21	13µM*	/	-19%	/	?	-4%
CCOc1ccc(CNC(=O)C2CCCN(S(=O)(=O)N3CCC(C)CC3)C2)cc1OC (stereo unspecified)	?	10%	-1%	-14	?	0%
COc1ccc(C2/C=C\CN(C(=O)c3ccc(C)cc3)CC(=O)N2Cc2ccc(F)cc2)cc1 (stereo unspecified)	?	?	-10%	7	-30%	-2%
CCc1ccccc1N(CC)C(=O)C1CCN(c2ncnc3c2nc2n3CCCCC2)CC1	4.1µM*	-3%	?	-27	8.2µM*	-5%
O=C(c1ccoc1)N1CCC2(CC1)CC(N(C(=O)c1ccccc1)C1CC1)CCO2 (stereo unspecified)	/	5%	/	/	/	/
CCC(CC)C(=O)Nc1cc(OC)c(OC)cc1C(=O)O	18µM*	-3%	20%	24	16µM*	15%
Cc1nc(-c2cn(C3CCCN(C(=O)c4ccc(C#N)cc4)C3)nn2)no1 (stereo unspecified)	/	10%	/	/	/	/
Cc1ccccc1N(C(=O)c1snc(C(N)=O)c1N)C(C(=O)NCc1ccccc1)c1ccc(O)cc1 (stereo unspecified)	26µM*	?	?	-100*	23µM*	?
O=C1CC(c2ccccc2O)Cc2nc(N3CCN(c4cccc(Cl)c4)CC3)ncc21 (stereo unspecified)	/	-21%	/	/	/	/
O=C(NCCc1ccc(F)cc1)c1cc(=O)[nH]c2ccccc12	/	1%	/	/	/	/
CN(C)c1ccc(CNc2ccc3c(c2)ncn3C(C)(C)C)cc1	-27%	0%	?	-24	-92%	-27%
CS(=O)(=O)N(C1CCOCC1)C1CN(C(=O)c2n[nH]c3ccccc23)C1	/	41%	/	/	/	/
CC(C)NC(=O)C[C@@H]1C[C@H]2O[C@H](CNC3CCC(F)(F)CC3)[C@@H](O)[C@H]2O1	/	15%[176 µM]	/	/	/	/
Cc1cc(F)ccc1S(=O)(=O)NCC(c1cccnc1)N1CCc2ccccc21 (stereo unspecified)	16µM*	?	2%	-6	?	1%
COc1ccc(C(=O)N[C@@H]2CCC[C@@H]2C(=O)NCc2cccc(C)c2)cn1	/	35%	/	/	/	/
CCOCC(=O)N1CCCn2ccnc2C1CC (stereo unspecified)	/	49%	/	/	/	/
SMILES	TDP1 cell noCPT	12-LOX inh	HT1080 IDH1KD tx	IL1B secr inh	TDP1 cell CPT	HT1080NT lethal
COc1ccc(CCn2c(-c3cc([N+](=O)[O-])cc([N+](=O)[O-])c3)nc3nc4ccccc4nc32)cc1	?	?	22%	14	?	12%
CCOC(=O)C(N)c1c(C)nn(-c2cccc(C(F)(F)F)c2)c1C (stereo unspecified)	/	-41%	/	/	/	/
COc1ccc(C(C)(NC(C)=O)c2nc(/C=C/c3ccccc3)cs2)cc1 (stereo unspecified)	?	?	-26%	-1	?	?
OC1CCN(c2c3c(nc4cc(-c5ccc(Cl)cc5)nn24)CCC3)CC1	21µM*	0%	-12%[9.24 µM]	?	23µM*	-6%
CCN(CC)CCN1CCN(c2cncc(-c3ccc4ccccc4c3)n2)CC1	16µM*	?	16µM*	-59*	12µM*	23µM*
N#CC1=C(N)N(c2ccccc2)C(c2cccc([N+](=O)[O-])c2)C1(C#N)C#N (stereo unspecified)	16µM*	0%	-3%	-21	?	-1%
COc1ccc(C(C(=O)NCC2CCCO2)N(Cc2cccs2)C(=O)c2snc(C(N)=O)c2N)cc1 (stereo unspecified)	10µM*	-4%	-17%	10	16µM*	-1%
CC(=O)c1cc2c(cc1NS(=O)(=O)c1ccccc1C)OCO2	/	-20%	/	/	/	/
CCCN1CCc2nc(SCC(=O)Nc3ccc(C)c(Cl)c3)[nH]c(=O)c2C1	18µM*	31%	-2%	-8	?	-1%
O=Nc1c(O)[nH]c2c(F)cccc12	-2%	-12%	-6%	4	1%	-6%
CCC[C@@H](CN[C@@H](CNC)C(C)C)NCCCCc1ccccc1	0.82µM*	17%	?	-15	1µM*	?
COc1ccccc1NS(=O)(=O)c1cccc(C(=O)N/N=C/c2c(C)nn(-c3ccccc3)c2N2CCCC2)c1	21µM*	-8%	1%	-2	21µM*	2%
C=CC[N+](C)(C)CC#Cc1ccccc1	/	-14%	/	/	/	/
CCN(c1ccccc1)S(=O)(=O)c1cccc(C(=O)NCC(c2ccc(F)cc2)N2CCOCC2)c1 (stereo unspecified)	10µM*	0%	-7%	-25	23µM*	-10%
CCOC(=O)c1c(NC(=O)C(C)Sc2cn(CCNC(=O)c3ccc(OC)cc3)c3ccccc23)sc2c1CCC2 (stereo unspecified)	?	-10%	/	/	21µM*	/
Cc1ccc(NC2=NC(c3ccccc3)n3c(nc(C)cc3=O)N2)c(C)c1 (stereo unspecified)	-7%	3%	-10%	-74*	-14%	21%
CC(C)c1ccc(S(=O)(=O)N2CCC(C(=O)Nc3nccs3)CC2)cc1	/	-7%	/	/	/	/
Cc1ccccc1C(=O)N1CCC(C(=O)Nc2ccc(S(=O)(=O)N3CCCC3)cc2)CC1	18µM*	-9%	-2%	21	?	-4%
